# Active and inactive are the calls of the source. Entries that show only a call come without a potency. Calls come from the whole dose curve; as a rule, active = well fitted activation curve with a large enough effect; inconclusive = small, poorly fitted or top-dose-only effect; inactive = flat fitted curve, though single readings scatter.
# Assay: Cellular Toxicity (caspase-3) SK-N-SH (AID 661)
# Conditions: SK-N-SH caspase-3 activation, qHTS; series mostly up to 91.7 µM
# Description: NIH Chemical Genomics Center [NCGC]
# NIH Molecular Libraries Screening Centers Network [MLSCN]
# National Institutes of Environmental Health Sciences [NIEHS]
# National Toxicology Program [NTP]
# We have developed a 1536-well cell-based assay for quantitative high throughput screening (qHTS) against a number of cell lines to determine in vitro caspase 3/7 activity of small molecules. This particular assay uses the SK-N-SH cell line which is derived from human neuroblastoma.
# NCGC Assay Protocol Summary:
# The Caspase-Glo 3/7 assay (Promega) is a homogeneous method to measure caspase-3 and caspase-7 activities in cultured cells. The quantitation of caspase 3/7 activity is based on the cleavage of a peptide-aminoluciferin substrate. After caspase cleaves the substrate the free aminoluciferin is liberated and serves as the substrate of luciferase, which generates the light. The luminescent signal is proportional to amount of caspase 3/7 activity present.
# Using the Caspase-Glo 3/7 assay, the amount of caspase 3/7 activity was measured in the SK-N-SH cell line with complete culture medium following compound treatment for 16 hours. The assay was performed in opaque white 1536-well plates. In the screen, tamoxifen and staurosporine were used as positive controls. Library compounds were measured for their ability to cause the activation of caspase 3/7 in the cell line, as reflected by an increase in luminescence signal, in a concentration-dependent manner. Data were normalized to the controls for basal activity (DMSO only) and 100% stimulation (10 uM staurosporine). AC50 values were determined from concentration-response data modeled with the standard Hill equation.
# qHTS protocol for caspase 3/7 assay in SK-N-SH cells
# [Step] [Parameter] [Value] [Description]
# 1. Reagent; 5 uL; 1500 SK-N-SH cells/well
# 2. Time; 5 hr; 37 °C incubation
# 4. Controls; 23 nL; Tamoxifen 0.23 uM to 100 uM & staurosporine 1.4 pM to 100 uM
# 5. Time; 16 hr; 37 °C incubation
# 6. Reagent; 5 uL; Caspase-Glo 3/7 reagent
# 7. Time; 1 hr; Room Temperature
# 8. Detection; Luminescence; Viewlux plate reader
# Keywords: caspase 3/7, apoptosis, SK-N-SH cell line, luminescence, NTPHTS, NTPHTS_NCGC, NIEHS, EPA, DSSTox, MLSMR, MLSCN, NIH Roadmap, qHTS, NCGC
row,Compound,Potency
1,COC(=O)c1ccccc1N,inactive
2,C=CC=O,inactive
3,O=C(O)c1cccc(Cl)c1,inactive
4,CCCCCCCCCCCCCl,inactive
5,CCCCC#N,inactive
6,CCC/C=N/O,inactive
7,C=CCc1cc(OC)c2c(c1)OCO2,inactive
8,ClCCCCl,inactive
9,ClCCOCCCl,inactive
10,O=[N+]([O-])c1cccc2c([N+](=O)[O-])cccc12,inactive
11,CSSC,inactive
12,CN(C)C(=O)Nc1cccc(C(F)(F)F)c1,inactive
13,Nc1ccccc1-c1ccccc1,inactive
14,Cc1cc(-c2ccc(N)c(C)c2)ccc1N,inactive
15,Oc1cc(Cl)cc(Cl)c1,inactive
16,C=CC(=O)OCCN(C)C,inactive
17,CC(C)(C)c1ccccc1O,inactive
18,CC(=O)CCC(C)=O,inactive
19,O=NN1CCCCC1,inactive
20,Cc1ccc2c(C)cccc2c1,inactive

row,Compound,Potency
1,OCCOCCO,inactive
2,BrC(Br)Br,inactive
3,CC(Cl)CCl (stereo not given),inactive
4,CCCCCc1cc(O)cc(O)c1,inactive
5,S=c1[nH]c2ccccc2[nH]1,inactive
6,CC[N+](=O)[O-],inactive
7,BrCC(Br)C1CCC(Br)C(Br)C1 (stereo not given),inactive
8,CCN(N=O)C(N)=O,inactive
9,O=[N+]([O-])c1ccc(Cl)cc1,inactive
10,C=CC(=O)OC,inactive
11,CCCCC(=O)Cl,inactive
12,Cc1cc(N=Nc2ccccc2C)ccc1N,inactive
13,Nc1cc(Cl)ccc1O,inactive
14,Cc1ccc([N+](=O)[O-])cc1,inactive
15,CN=C=O,inactive
16,C=CCCl,inactive
17,CNC(=O)O/N=C/C(C)(C)S(C)=O (stereo not given),inactive
18,Cl/C=C/CCl,inactive
19,CC(C)Br,inactive
20,Cc1ccc(N)cc1N,inactive
